BAZ2B block = qHTS Assay for Inhibitors of BAZ2B | Bromodomain adjacent to zinc finger domain protein 2B (Homo sapiens), Q9UIF8 | AlphaScreen BAZ2B-H3K14Ac peptide displacement | Potency, µM (series often up to 114 µM), inactives show top-dose activity change, negative = inhibition, actives largely listed as inhibitors | 360,000 compounds, 4.4% hits; note: % is set by controls: 0 for no effect and ±100 for the full control effect; nearly all actives have a fitted effect of over 60% in size
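AlphaScreen displacement: compounds (up to 110uM) incubated 30 min at room temperature with a preformed 50 nM BAZ2B/50 nM biotinylated H3K14Ac peptide complex in PBS pH 7.4 with Tween-20. Donor and acceptor beads at 10 ug/mL final added, 20 min light-protected before reading.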
Sfp inh = qHTS Assay for Inhibitors of Bacillus subtilis Sfp phosphopantetheinyl transferase (PPTase); 4'-phosphopantetheinyl transferase ffp (Bacillus subtilis), Q9F4F7; AID 1490, 2009; Biochemical Sfp PPTase activity, qHTS; 310,000 compounds, 3.5% hits; Potency, µM, without a hit: largest response in the series, negative = inhibition, usual class: inhibitors;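 note: the enzyme is Sfp with the accession as filed and its product quenches rhodamine fluorescence; 0% = enzyme reaction without inhibitor and -100% = no enzyme wells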
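Step 1, compound plus 15 nM Sfp-PPTase, 15 min, room temperature. Step 2, add rhodamine-CoA (5 uM) and BHQ-2-YbbR (12.5 uM). Step 3, read 525/598 nm fluorescence at 0 and 30 min.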
HP1b binding inh = HTS for Inhibitors of HP1-beta Chromodomain Interactions with Methylated Histone Tails. AlphaScreen HP1-beta / biotin-H3K9me3 peptide binding. AID 540317, 2011. Potency, µM (top dose mostly 114 µM), inactives show top-dose activity change, negative = inhibition, usual class: inhibitors. 390,000 compounds, 0.56% hits. Chromobox protein homolog 1 (Homo sapiens), P83916; note: nearly all actives have a fitted effect of over 70% in size
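AlphaScreen: HP1-beta (50 nM) preformed 30 min with biotin-H3(1-18)K9me3 peptide (50 nM) in PBS pH 7.4, 0.01% Tween-20. Compound added for 30 min at RT, then streptavidin donor/nickel chelate acceptor beads (10 ug/mL) for 30 min.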
L3MBTL1 block = qHTS Assay for the Inhibitors of L3MBTL1. AID 485360, 2010. AlphaScreen L3MBTL1–H3K9me1 peptide binding. Lethal(3)malignant brain tumor-like protein 1 (Homo sapiens), Q9Y468. Potency, µM (top dose mostly 57.1 µM), for the others: at the highest dose activity, negative = inhibition, most hits filed as inhibitors. 230,000 compounds, 0.66% hits; note: % is set by controls: 0 for no effect and ±100 for the full control effect; nearly all actives have a fitted effect of over 60% in size
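Read-out is AlphaScreen signal from streptavidin donor and nickel chelate acceptor beads (10 ug/mL final each) bridging L3MBTL1 (50 nM) and biotinylated K9-monomethylated H3(1-15) peptide (75 nM), after 30 min compound exposure at room temperature.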
G9a inh = qHTS Assay for Inhibitors of Histone Lysine Methyltransferase G9a; Potency, µM (highest dose often 102 µM), without a hit: top-dose activity, negative = inhibition, hits mostly inhibitors; AID 504332, 2011; G9a H3K9 monomethylation, AlphaScreen, 2 h; 350,000 compounds, 8.8% hits; Histone-lysine N-methyltransferase EHMT2 (Homo sapiens), Q96KQ7; note: % is set by controls: 0 for no effect and ±100 for the full control effect; nearly all actives have a fitted effect of over 75% in size
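Chemiluminescent proximity detection of H3K9 monomethylation, read after 10 min bead incubation in the dark. Reaction: 20 nM G9a, 500 nM biotin-H3K9 peptide, 20 uM SAM cofactor, 2 h, room temperature, following 15 min enzyme-compound preincubation.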
JMJD2A Tudor = qHTS Assay for Inhibitors of JMJD2A-Tudor Domain | 390,000 compounds, 4.4% hits | AlphaScreen JMJD2A-Tudor / H3K4me3 peptide binding | Potency, µM (highest dose often 114 µM), for inactives: at the top dose activity change, negative = inhibition, usual class: inhibitors | Lysine-specific demethylase 4A (Homo sapiens), O75164; note: % is set by controls: 0 for no effect and ±100 for the full control effect; nearly all actives have a fitted effect of over 50% in size
* = called active by the depositor; ? = inconclusive; / = no result given; [ ] = another dose, or the depositor's remark. Rows were chosen to be rich in hits. Some 12% of all compounds tested hit in one or more screens of this group. Calls come from the whole dose curve; as a rule, active = well fitted curve in the direction sought with a large enough effect; inconclusive = small, poorly fitted or top-dose-only effect, or another doubt; inactive = no such curve, though single readings can be large; an effect the other way counts as inactive or inconclusive. Potency is the fitted concentration of half-maximal effect.

SMILES | BAZ2B block | Sfp inh | HP1b binding inh | L3MBTL1 block | G9a inh | JMJD2A Tudor
COc1ccc(-n2c(CCc3ccccc3)nnc2SCC(=O)c2ccc(Cl)cc2)cc1 | 6% | -8% | 18% | 3% | ? | -27%
CCOC(=O)c1c(NC(=O)c2cc(-c3cccc(OC)c3)on2)sc2c1CCCC2 | -1% | / | ? | / | 8.9µM* | 3%
Cc1ccc(-c2cc(-c3ccccc3)c(C#N)c(N)n2)o1 | ? | 7.9µM* | ? | 17% | 2.8µM* | ?
O=C(COc1ccccc1)NC(NC(=S)Nc1ccccc1C(=O)O)C(Cl)(Cl)Cl (stereo not drawn) | -8% | -15% | ? | -2% | ? | 32µM*
O=C1C(c2ccccc2)SC(=Nc2ccccc2)N1S(=O)(=O)c1ccccc1 (stereo not drawn) | ? | 13µM* | ? | / | ? | -24%
COc1ccc(/C=C2\Sc3ccc(C(=O)NCCN4CCCCCC4)cc3N(C)C2=O)cc1 | ? | ? | -9%[57 µM] | / | 22µM* | ?
O=C(O)[C@H](Cc1ccccc1)N1Cc2ccccc2C1=O | ? | 15% | 14% | / | 79µM* | -10%
CCc1ccccc1NC(=O)c1cc(S(=O)(=O)N2CCCC2)cn1C | -11% | / | 29% | / | ? | -22%
COc1ccccc1C(=O)Nc1nnc2n1CCS2 | -14% | / | 12%[57 µM] | / | 11µM* | ?
O=C(NCC1CCCN1S(=O)(=O)c1ccccc1)C(=O)NC1CC1 (stereo not drawn) | 5% | / | 0% | 7% | 50µM* | 35µM*
COc1ccc(N2CCN(C(=O)COC(=O)CCc3ccccc3OC)CC2)cc1 | -32% | / | -9% | -2% | 11µM* | -24%
NC(=O)c1ccc(NC(=O)COc2cccc3ccccc23)cc1 | 3% | 18% | 27% | / | 60% | 2%
COC(CNC(=O)c1ccc2c(c1)ncn2C1CCCCCC1)OC | -2% | 12% | 13% | / | -28%[2.33 µM] | 4%
Cc1nn(CC(=O)N2CCN(c3ccccc3F)CC2)c(=O)c2cccn12 | -13% | / | 34% | / | -23%[59 µM] | -5%
CCO/C(=C/c1sc2ccc(OC)cc2[n+]1CCCS(=O)(=O)[O-])CC | -10% | ? | 69% | / | -3%[59 µM] | 23%
CCOCC(=O)NC1CCc2cc(OC)c(OC)c(OC)c2-c2ccc(SC)c(=O)cc21 (stereo not drawn) | / | / | 19% | / | / | -8%
Cc1cc(NC(=O)Nc2cccs2)no1 | 1% | -11% | 14% | 0% | -2%[12.7 µM] | -15%
CC1=NN(c2cccc(F)c2)C(=O)/C1=C/c1ccc(N(C)C)cc1 | -26% | 14% | -2% | -1% | -16% | -17%
O=C(O/N=C1/CCSc2ccccc21)c1ccccc1 | 3% | 79µM* | 110% | 27% | -1%[0.501 µM] | 62%
CC1CCC(N2CCN(S(=O)(=O)Cc3ccccc3)CC2)CC1 (stereo not drawn) | 50µM* | -7% | 71µM* | / | 25µM* | 22µM*
COc1cccc(/C=C2\SC(=S)N(CCC(=O)N3CCCCC3)C2=O)c1 | -30% | -1% | 10% | / | 5% | -20%
COc1ccc(S(=O)Cc2ccc(C(=O)N3CCN(c4cccc(C)c4C)CC3)o2)cc1 (stereo not drawn) | ? | -8% | 52% | / | 7% | 0%
Cc1ccc(N2CC(c3nnc(NC(=O)c4ccco4)s3)CC2=O)cc1Cl (stereo not drawn) | -1% | / | 38% | / | 13%[59 µM] | -12%
Cc1ccc(C)c(N2CCN(C(c3ccncc3)c3nnnn3Cc3ccccc3)CC2)c1 (stereo not drawn) | ? | 8% | 4% | 0% | 3.2µM* | 79µM*
COC(=O)c1sc(S(=O)(=O)Nc2c(C)nn(C)c2C)c(C(=O)OC)c1C | -3% | / | 31% | ? | 56µM* | 1%
SMILES | BAZ2B block | Sfp inh | HP1b binding inh | L3MBTL1 block | G9a inh | JMJD2A Tudor
O=[N+]([O-])c1nn(-c2ccc3c(c2)OCCO3)n(O)c1=Nc1ccc(Cl)cc1 | ? | -19% | -5% | -10% | ? | -30%
Nc1cc(C(=O)N/N=C/c2cccc([N+](=O)[O-])c2)n[nH]c1=O | 56µM* | -8% | 81% | / | ? | ?
C[C@H](NC(=O)Nc1cccc(Br)c1)C(=O)O | -2% | 20% | 28% | 2% | ? | 10%
S=c1[nH]nc(-c2cc(-c3ccco3)[nH]n2)n1-c1ccccc1 | ? | 89µM* | -1% | 1% | -20%[0.501 µM] | 50µM*
COc1ccc(C(C(=O)NCc2ccccc2)N(Cc2cccnc2)C(=O)c2snc(C(N)=O)c2N)cc1OC (stereo not drawn) | -8% | 15% | 33% | / | -4% | -11%
COc1ccc(C2c3cccn3CCN2S(=O)(=O)c2ccc([N+](=O)[O-])cc2)cc1 (stereo not drawn) | ? | / | -4% | / | 13µM* | -35%
Cc1ccc(C(c2nnnn2C(C)(C)C)N2CCC(C)CC2)cc1 (stereo not drawn) | 1% | -7% | 14% | -7% | ? | -26%
CC(=O)N1CCC(N(C(=O)Nc2ccc(C)c(F)c2)C(C)C)CC1 | -4% | / | 9% | / | -35%[59 µM] | -27%
COc1ccc(-c2csc(N(CCCN(C)C)C(=O)c3ccc(Br)cc3)n2)cc1 | 45µM* | 35µM* | -14% | -3%[2.29 µM] | 9%[0.501 µM] | -31%
Nc1n[nH]c(N)c1N=Nc1ccc2c(c1)OCO2 | 40µM* | -8% | -5% | ? | 9%[59 µM] | ?
O/N=C1\CCC\C1=C/c1ccco1 | ? | 17% | 3% | -7% | 56µM* | -25%
Cc1ccc(C)c(-n2cc(-c3ccccc3)nc2SCC(=O)Nc2ccccc2)c1 | ? | / | -15% | / | ? | ?
COc1cccc(NC(=O)CN2C=NS(=O)(=O)c3ccccc32)c1 | 0% | / | 20% | / | 0%[59 µM] | -17%
O=C(COC(=O)c1cc(S(=O)(=O)NCc2ccccc2)ccc1O)c1cc2ccccc2o1 | -31% | 14% | 19% | -12% | ? | -20%
Cc1[nH]c2ccccc2c1SCC(=O)N1CCCCCC1 | -15% | 10% | 35% | 0% | 11% | -18%
Cc1sc2ncn(CC(=O)N3CCCC(C)C3)c(=O)c2c1S(=O)(=O)N1CCCCC1 (stereo not drawn) | 5% | 24% | -15% | / | -4% | -17%
Fc1ccc(-c2n[nH]c(=S)n2/N=C/c2c[nH]c3ccccc23)cc1 | 8% | -4% | 20% | 8% | 1.8µM* | ?
O=C1S/C(=C\c2cccs2)C(=O)N1c1ccc(O)cc1 | 2% | 3% | 19% | / | 0% | -16%
COc1cc(CNC2CCCCC2OC)cc(OC)c1OC (stereo not drawn) | ? | -23% | ? | 3% | 11µM* | ?

Bioassay records (PubChem)
